The record followed here is paper PMC8384837, “Expanding the binding specificity for RNA recognition by a PUF domain”.

The first assay addresses PUM1 PUF domain R5-GRY (Homo sapiens, UniProt Q14671 828-1176, C1007G;Q1011Y). The assay is described as follows: yeast three-hybrid, YBZ-1, SC-Leu-His + 0.5 mM 3-AT, 4 days. The following applies: tags: N-Gal4 AD-HA kept; label: inside an RPR1-promoter hybrid RNA with tandem MS2 sites; ssRNA. An outline of the steps: (§1)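 Matching RNA elements and Pumilio-1 PUF domain libraries, randomized at the three base-contacting residues of every repeat, were co-expressed from a centromeric plasmid in strain YBZ-1 (LexA–MS2 coat fusion, HIS3 reporter). The repeat regions were PCR-amplified and Illumina-sequenced from cells grown four days on SC-Leu (input) or SC-Leu-His + 0.5 mM 3-AT (selection). The interaction score is the log change in variant frequency from input to selection. It is computed in log2, with a pseudocount of 1 for absent variants.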
With “GGCUAGAACUAGUGGAUCCCCCGGCGCCCGGCGGCUCGAGCCCGGGUAAGUGUUAAUAGUCUGCAUGCCGCCGGGCGCCAUGCCUGCAGGUCGACUCUAGAAAACAUG”, the binding signal was 3.13 log2 enrichment (interaction score).

Take “GGCUAGAACUAGUGGAUCCCCCGGCGCCCGGCGGCUCGAGCCCGGGUAAGUGUAAAUAGUCUGCAUGCCGCCGGGCGCCAUGCCUGCAGGUCGACUCUAGAAAACAUG”: the binding signal was 3.42 log2 enrichment (interaction score).

With “GGCUAGAACUAGUGGAUCCCCCGGCGCCCGGCGGCUCGAGCCCGGGUAAGUGUCAAUAGUCUGCAUGCCGCCGGGCGCCAUGCCUGCAGGUCGACUCUAGAAAACAUG”, the binding signal was 0.08 log2 enrichment (interaction score).

For the next assay, the target named is PUM1 PUF domain R4-TPV (Homo sapiens, UniProt Q14671 828-1176, N971T;H972P;Q975V). The description is as above. The conditions noted are these: tags: N-Gal4 AD-HA kept; label: inside an RPR1-promoter hybrid RNA with tandem MS2 sites; ssRNA. An outline of the steps:
as §1
For “GGCUAGAACUAGUGGAUCCCCCGGCGCCCGGCGGCUCGAGCCCGGGUAAGUGUACAUAGUCUGCAUGCCGCCGGGCGCCAUGCCUGCAGGUCGACUCUAGAAAACAUG”, the binding signal is 2.89 log2 enrichment (interaction score).

Turning to “GGCUAGAACUAGUGGAUCCCCCGGCGCCCGGCGGCUCGAGCCCGGGUAAGUGUAAAUAGUCUGCAUGCCGCCGGGCGCCAUGCCUGCAGGUCGACUCUAGAAAACAUG”, the binding signal was 2.59 log2 enrichment (interaction score).

As for “GGCUAGAACUAGUGGAUCCCCCGGCGCCCGGCGGCUCGAGCCCGGGUAAGUGUAUAUAGUCUGCAUGCCGCCGGGCGCCAUGCCUGCAGGUCGACUCUAGAAAACAUG”, the binding signal was 2.96 log2 enrichment (interaction score).

Another assay concerns the target PUM1 PUF domain R3-VWG (Homo sapiens, UniProt Q14671 828-1176, C935V;R936W;Q939G). The assay is described as above. The following applies: tags: N-Gal4 AD-HA kept; label: inside an RPR1-promoter hybrid RNA with tandem MS2 sites; ssRNA. An outline of the steps:
as §1
For the sequence “GGCUAGAACUAGUGGAUCCCCCGGCGCCCGGCGGCUCGAGCCCGGGUAAGUGUAAUUAGUCUGCAUGCCGCCGGGCGCCAUGCCUGCAGGUCGACUCUAGAAAACAUG”, the binding signal was 2.33 log2 enrichment (interaction score).

Regarding “GGCUAGAACUAGUGGAUCCCCCGGCGCCCGGCGGCUCGAGCCCGGGUAAGUGUAAAUAGUCUGCAUGCCGCCGGGCGCCAUGCCUGCAGGUCGACUCUAGAAAACAUG”, the binding signal was 4.18 log2 enrichment (interaction score).

For the sequence “GGCUAGAACUAGUGGAUCCCCCGGCGCCCGGCGGCUCGAGCCCGGGUAAGUGUAAGUAGUCUGCAUGCCGCCGGGCGCCAUGCCUGCAGGUCGACUCUAGAAAACAUG”, the binding signal is 1.81 log2 enrichment (interaction score).

In another assay the target is PUM1 PUF domain R5-FRK (Homo sapiens, UniProt Q14671 828-1176, C1007F;Q1011K). Described as above. The following applies: tags: N-Gal4 AD-HA kept; label: inside an RPR1-promoter hybrid RNA with tandem MS2 sites; ssRNA. An outline of the steps: as §1
On to “GGCUAGAACUAGUGGAUCCCCCGGCGCCCGGCGGCUCGAGCCCGGGUAAGUGUUAAUAGUCUGCAUGCCGCCGGGCGCCAUGCCUGCAGGUCGACUCUAGAAAACAUG”, for which the binding signal is 3.62 log2 enrichment (interaction score).

Take “GGCUAGAACUAGUGGAUCCCCCGGCGCCCGGCGGCUCGAGCCCGGGUAAGUGUAAAUAGUCUGCAUGCCGCCGGGCGCCAUGCCUGCAGGUCGACUCUAGAAAACAUG”: the binding signal is 2.17 log2 enrichment (interaction score).

Turning to “GGCUAGAACUAGUGGAUCCCCCGGCGCCCGGCGGCUCGAGCCCGGGUAAGUGUCAAUAGUCUGCAUGCCGCCGGGCGCCAUGCCUGCAGGUCGACUCUAGAAAACAUG”, the binding signal was 3.81 log2 enrichment (interaction score).

For a further assay, the target named is PUM1 PUF domain R5-KGK (Homo sapiens, UniProt Q14671 828-1176, C1007K;R1008G;Q1011K). Described as above. The following applies: tags: N-Gal4 AD-HA kept; label: inside an RPR1-promoter hybrid RNA with tandem MS2 sites; ssRNA. Summed up: as §1
Turning to “GGCUAGAACUAGUGGAUCCCCCGGCGCCCGGCGGCUCGAGCCCGGGUAAGUGUUAAUAGUCUGCAUGCCGCCGGGCGCCAUGCCUGCAGGUCGACUCUAGAAAACAUG”, the binding signal was 1.81 log2 enrichment (interaction score).

Regarding “GGCUAGAACUAGUGGAUCCCCCGGCGCCCGGCGGCUCGAGCCCGGGUAAGUGUAAAUAGUCUGCAUGCCGCCGGGCGCCAUGCCUGCAGGUCGACUCUAGAAAACAUG”, the binding signal was 1.56 log2 enrichment (interaction score).

“GGCUAGAACUAGUGGAUCCCCCGGCGCCCGGCGGCUCGAGCCCGGGUAAGUGUCAAUAGUCUGCAUGCCGCCGGGCGCCAUGCCUGCAGGUCGACUCUAGAAAACAUG”: the binding signal is 4.24 log2 enrichment (interaction score).
